Here are results for 28 compounds from ChEMBL document CHEMBL1157539, “Thousands of chemical starting points for antimalarial lead identification” (Nature, 2010).

Format in all cases: functional
Assay [1] relates to Plasmodium falciparum. In words: GSK_TCMDC: Inhibition of Plasmodium falciparum 3D7 in whole red blood cells, using parasite LDH activity as an index of growth. Test compounds present at 2uM.
Assay [2] relates to Plasmodium falciparum. The assay is described as follows: GSK_TCMDC: Inhibition of Plasmodium falciparum Dd2 in whole red blood cells, using parasite LDH activity as an index of growth. Test compounds present at 2uM.
For assay [3], the system named is HepG2. In words: GSK_TCMDC: Percent inhibition of human HepG2 cell line. Test compounds present at 10uM.

In the case of `COc1ccc(-c2ccc(NC(=O)c3ccc(Cl)cc3)cc2)cc1CN1CCC(O)CC1.O=C(O)C(F)(F)F`, the Inhibition in assay [1] is 89%; in assay [2], 15%; in assay [3], 20%.

`CCOC(=O)C(NC(=O)c1ccc([N+](=O)[O-])o1)C(C)C` (centres undefined): the Inhibition in assay [1] amounted to 87%; in assay [2], 8%; in assay [3], 0%.

As to `Clc1ccc(Nc2nc(Nc3ccc(Cl)c(Cl)c3)nc(Sc3nc4ccccc4[nH]3)n2)cc1Cl`, the Inhibition is 99% in assay [1], 100% in assay [2] and 10% in assay [3].

`Cc1cc(NC(=O)NCCN2CCC(NS(=O)(=O)c3ccc(C(F)(F)F)cc3)C2)c2ccccc2n1.O=C(O)C(F)(F)F` (centres undefined): the Inhibition was determined as 96% in assay [1], 39% in assay [2] and 15% in assay [3].

With `COc1ccc2c(=NN=Cc3ccccc3Cl)cc(C)[nH]c2c1`, the Inhibition in assay [1] is 100%; in assay [2], 99%; in assay [3] it was 5%.

As to `COc1ccc2nccc([C@@H](O)CN3CCC(NC(=O)/C=C/c4ccc(F)c5ccccc45)CC3)c2c1`, the results for the Inhibition in assay [1], in assay [2] and in assay [3] were 100%, 75% and 37%, respectively.

For `O=C(O)C(F)(F)F.c1ccc2c(c1)CN(Cc1cc3ccccc3[nH]1)CC1(CCN(Cc3c[nH]c4cnccc34)CC1)O2`, the Inhibition in assay [1] is on record as 100%; in assay [2], 62%; in assay [3], 27%.

In the case of `CC(CCCCCC(=O)Nc1ccc(CC(C)NCCc2cccc(Cl)c2)cc1)NCCc1cccc(Cl)c1` (centres undefined), the Inhibition in assay [1] came to 91%; in assay [2] it was 37%; in assay [3] it was 99%.

Consider `Nc1oc2c(CN3CCCCCC3)c(O)ccc2c(=O)c1-c1nc2ccccc2s1`, for which the figures for the Inhibition in assay [1], in assay [2] and in assay [3] were 100%, 99% and 12%, respectively.

In the case of `CC(C)CCCC(C)NC[C@@H](O)[C@H](Cc1ccccc1)NC(=O)c1cc(N2CCCC2=O)cc(N(c2ccccc2)S(C)(=O)=O)c1` (some centres undefined), the Inhibition was 99% in assay [1], 97% in assay [2] and 17% in assay [3].

Consider `Cc1cc(N[C@@H](Cc2ccccc2)C(=O)NCCc2ccccc2)nc(NCCOc2ccccc2)n1.O=C(O)C(F)(F)F`, for which the Inhibition in assay [1] is 95%; in assay [2] it was 14%; in assay [3], 10%.

Consider `CC(=O)Nc1ccc([N+](=O)[O-])c2c(Br)cccc12`, for which the Inhibition in assay [1] stood at 100%; in assay [2] it was 0%; in assay [3] it was 0%.

As to `COc1ccc2c(=O)c(-c3ccc(OC(F)(F)F)cc3)c(C)[nH]c2c1`, the results for the Inhibition in assay [1], in assay [2] and in assay [3] were 97%, 96% and 0%, respectively.

For `Cc1cccc2c3c([nH]c12)C1(CCN(Cc2ccccc2)CC1)NC(C(=O)NCc1ccccc1)C3` (centres undefined), the Inhibition in assay [1] came to 81%; in assay [2], 8%; in assay [3], 0%.

Turning to `COc1ccc(C=NN=c2c3ccccc3[nH]c3ccccc23)c2ccccc12`, the Inhibition in assay [1] came to 82%; in assay [2], 23%; in assay [3], 9%.

Regarding `COc1cccc(CN2CCCC(OC(c3ccccc3)c3ccccc3)C2)c1O.O=C(O)C(F)(F)F` (centres undefined), the figures for the Inhibition in assay [1], in assay [2] and in assay [3] were 90%, 73% and 19%, respectively.

Take `O=c1cc(NCCCNCc2cc(C(F)(F)F)ccc2Cl)[nH]c2ccccc12`: the Inhibition is 90% in assay [1], 20% in assay [2] and 25% in assay [3].

Take `COc1ccc(S(=O)(=O)NCCCC2CCN(CCCCCNC(=O)C=Cc3ccc(Cl)c(Cl)c3)CC2)cc1`: the Inhibition was determined as 85% in assay [1], 12% in assay [2] and 24% in assay [3].

As to `Cl.Fc1ccccc1COc1ccc(Nc2ncnc3ccc(-c4nnc(C(F)(F)F)o4)cc23)cc1Cl`, the Inhibition came out at 100% in assay [1], 46% in assay [2] and 7% in assay [3].

For `CCNc1cc(C(=O)N[C@@H](Cc2ccccc2Cl)[C@H](O)CNC2CCCCC2)cc(N2CCCCS2(=O)=O)c1.Cl`, the Inhibition in assay [1] worked out at 99%; in assay [2], 97%; in assay [3] it was 6%.

As to `CN1CCN(c2ccc(Nc3nccc(-c4c(-c5cccc(NC(=O)c6c(F)cccc6F)c5)nn5ccccc45)n3)cc2)CC1`, the Inhibition is 98% in assay [1], 98% in assay [2] and 86% in assay [3].

As for `O=C(NC1CCCCC1)C(c1cccs1)N(CCc1ccccc1)C(=O)c1ccco1` (centres undefined), the Inhibition in assay [1] is on record as 92%; in assay [2] it was 63%; in assay [3] it was 0%.

`Br.CC1(C)NC(N)=NC(=N)N1OCCc1ccc(N)cc1`: the results for the Inhibition in assay [1], in assay [2] and in assay [3] were 93%, 95% and 65%, respectively.

Turning to `O=C(Nc1ccc(CCNC2=NCCN2)cc1)Nc1ccc(CCNC2=NCCN2)cc1`, the Inhibition in assay [1] is listed as 90%; in assay [2], 66%; in assay [3], 6%.

For the compound `O=C(Nc1ccc(F)c(F)c1)c1ccc(CN2CCCN(Cc3cccc(F)c3)CC2)cc1.O=C(O)C(F)(F)F`, the Inhibition in assay [1] is 83%; in assay [2] it was 12%; in assay [3], 51%.

For `Cc1cccc2nc(-c3cccc(-c4ccc(NC(=O)c5cnccc5C(F)(F)F)cc4)c3)[nH]c12`, the Inhibition in assay [1] turned out to be 100%; in assay [2], 37%; in assay [3], 60%.

With `O=S(=O)(c1cc2ccccc2s1)N(CCC(O)(C(F)(F)F)C(F)(F)F)Cc1cccc(O)c1`, the Inhibition was determined as 100% in assay [1], 99% in assay [2] and 0% in assay [3].

With `CS(=O)(=O)NCCCNCc1cccc(-c2ccc(-c3nc4cc(C(F)(F)F)ccc4[nH]3)cc2)c1.O=C(O)C(F)(F)F`, the Inhibition was 100% in assay [1], 85% in assay [2] and 17% in assay [3].
